The source made the active and inactive calls.
Columns and labels:
[1] = anti-His antibody binders, primary screen, artefact control for SMM control protein annotation, biochemical, small-molecule microarray, 635 nm fluorescence (AID 1128); conditions: anti-His Alexa647 antibody binding, higher = more signal;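 also: score merges feature fluorescence with signal-to-noise for each printed compound spot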
[2] = tested on: Human papillomavirus type 1a E7 protein (residues 1-88); assay: HPV1a E7 small-molecule binders, primary screen, biochemical, small-molecule microarray, residues 1-88, 635 nm (AID 1129); conditions: small-molecule microarray binding, fluorescence 635 nm; higher = more signal
[3] = molecular target: Focal adhesion kinase 1 (Homo sapiens) (UniProt Q05397); assay: small-molecule microarray binders of FAK, primary screen, biochemical, 635/667 nm fluorescence, BSA, DTT (AID 1130); conditions: PTK2 binding, 635 nm fluorescence, higher = more signal;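 also: composite of spot emission at 667 nm and signal to noise over triplicate slides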
Focal adhesion kinase 1 (Homo sapiens), sequence (Q05397 whole entry, looked up): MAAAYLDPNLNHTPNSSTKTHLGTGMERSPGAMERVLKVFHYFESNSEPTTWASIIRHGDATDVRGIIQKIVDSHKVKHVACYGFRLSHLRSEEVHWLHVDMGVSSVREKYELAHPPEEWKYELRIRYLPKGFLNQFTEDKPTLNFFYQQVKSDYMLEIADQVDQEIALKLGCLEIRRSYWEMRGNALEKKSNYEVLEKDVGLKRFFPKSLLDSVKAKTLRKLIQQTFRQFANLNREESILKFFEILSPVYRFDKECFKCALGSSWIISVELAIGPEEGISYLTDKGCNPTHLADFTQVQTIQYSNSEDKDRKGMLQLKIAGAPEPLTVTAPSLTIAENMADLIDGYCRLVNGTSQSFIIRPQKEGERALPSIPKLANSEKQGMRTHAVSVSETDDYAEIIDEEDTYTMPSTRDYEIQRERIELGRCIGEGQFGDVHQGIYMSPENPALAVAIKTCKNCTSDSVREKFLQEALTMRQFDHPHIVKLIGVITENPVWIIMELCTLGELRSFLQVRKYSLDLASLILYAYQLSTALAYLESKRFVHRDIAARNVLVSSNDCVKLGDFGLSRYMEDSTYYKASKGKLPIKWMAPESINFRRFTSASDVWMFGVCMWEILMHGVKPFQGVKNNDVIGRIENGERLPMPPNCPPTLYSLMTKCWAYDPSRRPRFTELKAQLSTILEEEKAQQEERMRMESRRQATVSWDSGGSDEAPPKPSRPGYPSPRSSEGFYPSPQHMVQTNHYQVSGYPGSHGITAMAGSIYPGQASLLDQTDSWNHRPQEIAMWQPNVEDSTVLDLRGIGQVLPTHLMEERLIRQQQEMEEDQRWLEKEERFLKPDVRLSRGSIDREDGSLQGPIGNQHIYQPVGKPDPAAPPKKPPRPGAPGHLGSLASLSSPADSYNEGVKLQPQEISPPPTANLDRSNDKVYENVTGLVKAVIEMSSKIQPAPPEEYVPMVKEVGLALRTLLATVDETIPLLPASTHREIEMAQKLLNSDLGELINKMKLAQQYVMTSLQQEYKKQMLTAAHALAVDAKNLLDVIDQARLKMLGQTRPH

[4] = tested on: Fibrinogen (Alexa647-labelled); assay: fibrinogen binders on compound microarrays, profiling panel, artefact control for SMM control-protein annotation, biochemical, small-molecule microarray, 635/667 nm fluorescence (AID 1131); conditions: fibrinogen-A647 binding fluorescence, higher = more signal;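 also: z-score merges 667 nm fluorescence with per-spot signal-to-noise over triplicate slides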
[5] = molecular target: Follistatin (Homo sapiens) (UniProt P19883); assay: follistatin binders on small-molecule microarrays, primary screen, biochemical, small-molecule microarray, 635/667 nm fluorescence (AID 1132); conditions: FST binding, 635 nm fluorescence, higher = more signal
Follistatin (Homo sapiens), sequence (P19883 whole entry, looked up): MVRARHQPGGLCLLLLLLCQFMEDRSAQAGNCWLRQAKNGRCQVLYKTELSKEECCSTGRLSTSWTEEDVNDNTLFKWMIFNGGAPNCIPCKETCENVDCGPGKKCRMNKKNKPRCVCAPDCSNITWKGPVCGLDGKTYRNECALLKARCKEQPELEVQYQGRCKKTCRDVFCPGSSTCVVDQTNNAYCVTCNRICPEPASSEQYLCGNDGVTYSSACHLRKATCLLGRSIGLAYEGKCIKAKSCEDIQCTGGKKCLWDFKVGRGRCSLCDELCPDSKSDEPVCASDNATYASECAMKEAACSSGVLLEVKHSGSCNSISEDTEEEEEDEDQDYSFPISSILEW

[6] = molecular target: Fibroblast growth factor 2 (Homo sapiens) (UniProt P09038); assay: FGF2 binders on small-molecule microarrays, primary screen, biochemical, small-molecule microarray, 635/667 nm fluorescence (AID 1133); conditions: small-molecule microarray binding, FGF2, fluorescence 635/667; higher = more signal
Fibroblast growth factor 2 (Homo sapiens), sequence (P09038 whole entry, looked up): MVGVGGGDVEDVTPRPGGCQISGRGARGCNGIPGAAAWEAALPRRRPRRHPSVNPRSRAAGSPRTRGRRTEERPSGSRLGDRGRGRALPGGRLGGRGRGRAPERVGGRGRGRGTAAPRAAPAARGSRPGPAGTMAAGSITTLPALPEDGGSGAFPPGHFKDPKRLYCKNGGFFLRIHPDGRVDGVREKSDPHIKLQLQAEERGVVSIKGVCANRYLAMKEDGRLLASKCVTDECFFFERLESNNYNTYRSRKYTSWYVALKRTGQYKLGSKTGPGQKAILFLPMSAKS

[7] = mitochondrial membrane potential change in A549 cells, profiling panel, cell-based, JC-1 fluorescence, basal, 24 h, 100 nL (AID 1138); conditions: higher = more signal;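 also: A549 lung adenocarcinoma cells under basal conditions with no added stimulus; test concentration not given here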
Lefty1 = Lefty1 binders on small-molecule microarrays, primary screen, biochemical, small-molecule microarray, 635/667 nm fluorescence (AID 1139); conditions: small-molecule microarray binding, fluorescence 635/667; higher = more signal
[8] = tested on: wheat germ agglutinin (Triticum aestivum), Alexa647-labelled; assay: wheat germ agglutinin binders on compound microarrays, profiling panel, artefact control for SMM control-protein annotation, biochemical, small-molecule microarray, 635/667 nm fluorescence (AID 1140); conditions: WGA-A647 binding, 635 nm fluorescence, higher = more signal;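 also: score merges 667 nm feature emission with signal to noise over triplicate slides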
[9] = molecular target: Luciferin 4-monooxygenase (Photinus pyralis) (UniProt P08659); assay: firefly luciferase enzyme inhibitors, primary screen, biochemical, luminescence, purified enzyme, 2006 set (AID 1141); conditions: SteadyGlo luminescence, 30 min, higher = more signal, called active from +8 up or from −8 down;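 also: cell-free assay with purified firefly luciferase at 100 ng per well in PBS; test concentration not given here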
Luciferin 4-monooxygenase (Photinus pyralis), sequence (P08659 whole entry, looked up): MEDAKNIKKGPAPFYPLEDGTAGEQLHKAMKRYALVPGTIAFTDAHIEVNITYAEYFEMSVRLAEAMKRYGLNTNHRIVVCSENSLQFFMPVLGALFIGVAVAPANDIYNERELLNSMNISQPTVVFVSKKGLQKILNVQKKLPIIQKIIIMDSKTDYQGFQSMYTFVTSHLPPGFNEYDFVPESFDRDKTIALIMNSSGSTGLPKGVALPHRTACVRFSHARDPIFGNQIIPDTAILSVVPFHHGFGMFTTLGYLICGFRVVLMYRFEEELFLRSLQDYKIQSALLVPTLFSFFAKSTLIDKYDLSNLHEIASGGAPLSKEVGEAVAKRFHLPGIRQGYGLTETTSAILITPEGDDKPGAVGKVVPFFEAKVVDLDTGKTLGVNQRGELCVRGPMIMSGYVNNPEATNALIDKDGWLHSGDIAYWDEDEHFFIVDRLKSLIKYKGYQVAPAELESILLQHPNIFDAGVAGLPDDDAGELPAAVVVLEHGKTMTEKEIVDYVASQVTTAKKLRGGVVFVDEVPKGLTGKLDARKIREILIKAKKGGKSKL

SMILES | composite z-score [1] | composite z-score [2] | composite z-score [3] | composite z-score [4] | composite z-score [5] | composite z-score [6] | z-score [7] | composite z-score (Lefty1) | composite z-score [8] | z-score [9]
CCOC(=O)[C@H](Cc1ccccc1)NC(=O)OC1CC(CCC2CC(CC)=NO2)OC2(CCCC(COC(=O)NCCC(C)C)O2)C1 (stereo not given in full) | 0.272 | 0.55 | 0.271 | 0.305 | 0.0871 | 0.342 | -0.0991 | -0.033 | 0.668 | 0.772 (inactive)
CC(CCN1CCCCc2nc(C)c(C)cc21)=NOC[C@@H](O)COCc1ccco1 | 0.111 | -0.91 | 0.0817 | -0.426 | 1.42 | 1.98 | 0.143 | 1.68 | -0.466 | 0.357 (inactive)
COc1cccc([C@H]2Oc3ccc(OC)cc3C(=NO[C@H](C)c3cn([C@H](CO)Cc4ccccc4)nn3)[C@@H]2O)c1 | 0.533 | -0.323 | -0.181 | -0.095 | -0.0053 | 0.185 | -0.685 | 0.0027 | -0.124 | 0.417 (inactive)
CSCC[C@@H]1NC(=O)CC=C[C@@H](C)COC(=O)[C@@H](C)COC1=O | -0.888 | -1.81 | -0.948 | -2.46 | 0.556 | 0.0867 | 1.31 | -0.0168 | -1.71 | -0.343 (inactive)
COC(=O)NCC=Cc1nc(CCCO)co1 | 0.53 | 0.804 | -0.0457 | 0.0947 | 0.614 | 0.564 | -0.223 | 0.706 | -0.0407 | 0.604 (inactive)
Cc1ccc(S(=O)(=O)N[C@H]2COC(=O)CC=C[C@H](C)[C@@H](NS(=O)(=O)c3ccc(C)cc3)COC(=O)CC=C[C@@H]2C)cc1 | -0.308 | 0.42 | 0.106 | 0.129 | 0.471 | 0.647 | -0.617 | 0.556 | 0.0337 | 0.846 (inactive)
C[C@H](ON=C1[C@H]2CCn3c(=O)n(-c4ccccc4)c(=O)n3[C@H]2[C@H](O)[C@@H]2O[C@H]12)c1cn([C@H](CO)Cc2ccccc2)nn1 | -0.692 | 0.588 | 0.273 | 0.985 | 0.3 | 0.646 | -0.717 | 0.572 | 0.742 | -0.0281 (inactive)
CCOC(=O)[C@H](CC(C)C)NC(=O)CCC1CC(OC(=O)NCc2cccc3ccccc23)CC2(CCCC(COC(=O)NCCc3ccc(Cl)cc3)O2)O1 (stereo not given in full) | 0.372 | 0.484 | 0.218 | 0.635 | 0.547 | 0.352 | 0.31 | 0.863 | 0.844 | 0.226 (inactive)
CO[C@H]1COC(=O)CCC[C@@H](C)[C@H](OC)COC(=O)[C@@H](C)NC(=O)CC=C[C@@H]1C | -0.132 | -1.12 | -0.154 | -0.737 | 1.12 | 1.17 | -0.716 | 1.42 | -0.878 | 0.624 (inactive)
CCOC(=O)NN=C1C[C@@H](O)[C@@H](O)[C@@H]2[C@@H]3C(=O)N(c4ccc(F)cc4F)C(=O)[C@@H]3CC[C@@H]12 | 0.508 | 0.574 | 0.252 | 0.331 | 0.519 | 0.187 | -0.389 | 0.775 | 0.455 | 1.04 (inactive)
CCN1C(=O)[C@H]2[C@H]3[C@H](O)[C@H](O)CC(=NNC(=O)OCc4ccc(OC)cc4)[C@@H]3CC[C@H]2C1=O | 0.0221 | -0.562 | 0.0875 | -0.193 | -0.735 | 0.193 | -0.0338 | -0.524 | 0.0083 | -0.207 (inactive)
CCOC(=O)[C@H](Cc1ccccc1)NC(=O)CCC1CC(OC(=O)NCCc2ccc(F)cc2)CC2(CCCC(COC(=O)NCC3CCCCC3)O2)O1 (stereo not given in full) | 0.542 | 0.816 | 0.465 | 0.656 | 0.857 | 0.238 | 0.812 | 1.21 | 0.395 | 0.356 (inactive)
CCOC(=O)[C@H](Cc1ccccc1)NC(=O)CCC1CC(OC(=O)NCc2cccc3ccccc23)CC2(CCCC(COC(=O)NCc3ccccc3)O2)O1 (stereo not given in full) | -0.198 | 0.3 | 0.172 | 0.0039 | 0.449 | 0.348 | -0.133 | 0.401 | -0.0623 | 0.877 (inactive)
CO[C@H]1COC(=O)[C@@H]2CCCN2C(=O)CC=C[C@@H](C)[C@H](OC)COC(=O)[C@@H](OCc2ccccc2)C=C[C@@H]1C | -0.228 | -1.15 | 0.0122 | -0.557 | 1.27 | 1.02 | 0.0486 | 1.5 | -0.83 | 0.168 (inactive)
O=C1C[C@@H](O)[C@@H](O)[C@@H]2[C@@H]3C(=O)N(C[C@@H]4CCCO4)C(=O)[C@@H]3CC[C@H]12 | 0.284 | 0.569 | -0.266 | 0.684 | 0.236 | 0.538 | 0.991 | 0.548 | 0.085 | -0.635 (inactive)
CCO[C@H](c1cc(OC)cc([N+](=O)[O-])c1OC)[C@H](C)C=CCC(=O)OC | 0.051 | -0.467 | -0.361 | -0.364 | 0.66 | 0.479 | 0.347 | 0.747 | 0.0356 | -0.734 (inactive)
